This experiment in a line: HT29 colon tumor cell growth inhibition, primary screen, imaging, high content imaging, 72 h, CellTiter-Glo (AID 772).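 As to condensed nuclei: condensed means nuclear area below control median minus 1.5 SD.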 The following applies: HCS imaging cell count, at 10 µM, stronger effect = higher value; for condensed nuclei: measured here: percent cells with condensed nuclei.
The mark [1] stands for this setting: measured here: ATP CellTiter-Glo viability.

The whole screen tested about 3,300 compounds, of which about 20 (0.6%) were called active.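 The calls were made as follows: active = growth inhibition above 90%, meaning viable cell count cut by more than 90% versus vehicle controls; inactive = growth inhibition below 90%.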 Shown is part of a subset that was picked to be rich in actives.

Take `CCOc1ccc(C2C(C(=O)c3ccc(C)o3)=C(O)C(=O)N2CCN2CCOCC2)cc1OC` (stereo not drawn): the growth inhibition was -37.5% (inactive) and the condensed nuclei came out at 4.84%. For the same molecule, under setting [1], the growth inhibition was -33.6%.
With `O=C1C(=O)N(Cc2cccnc2)C(c2ccccn2)/C1=C(/O)c1ccc(Br)cc1` (stereo not drawn), the growth inhibition is -60.8% (inactive) and the condensed nuclei was 3.93%. Besides, the growth inhibition under setting [1] is -51.9%.
For the molecule `CCc1[nH]c(=O)c(C#N)c2c1CSC(C)(C)C2`, the growth inhibition was 9.49% (inactive) and the condensed nuclei was determined as 4.45%. Under setting [1], the growth inhibition turned out to be -3.16%.
The like results for `CCC(=O)O[C@@H]1CC(=O)O[C@H](C)CC=CC=C[C@@H](O)[C@H](C)C[C@H](CC=O)[C@H](O[C@H]2O[C@H](C)[C@@H](O[C@H]3C[C@@](C)(O)[C@@H](OC(=O)CC)[C@H](C)O3)[C@H](N(C)C)[C@H]2O)[C@H]1OC` were, in that order, -45.9% (inactive), 2.22% and -13.7%.
With `CC1(C)CC(=O)C(C=NCC(O)c2ccccc2)=C(O)C1` (stereo not drawn), the growth inhibition was 1.15% (inactive) and the condensed nuclei came out at 3.13%. Moreover, under setting [1], the growth inhibition came to -3.71%.
The like results for `COCCCn1c2nc3ccccc3nc2c2c(=O)n(-c3ccccc3OC)c(C)nc21` were, in that order, -36.8% (inactive), 1.23% and -45.7%.
As to `O=C(O)C(Cc1c[nH]c2ccccc12)NS(=O)(=O)c1cccc2nsnc12` (stereo not drawn), the growth inhibition is 9.77% (inactive) and the condensed nuclei was 1.59%. Further, the growth inhibition under setting [1] was 1.74%.
In the case of `O=C1CC(c2ccccc2)n2nc(NS(=O)(=O)c3ccccc3)nc2N1` (stereo not drawn), the growth inhibition was 6.12% (inactive) and the condensed nuclei is 5.04%. For the same molecule, under setting [1], the growth inhibition is 25.8%.
Turning to `Cc1nnc(C)n1/N=C/c1cccn1C`, the growth inhibition was -26.9% (inactive) and the condensed nuclei came to 2.68%. For the same molecule, the growth inhibition under setting [1] is -16.7%.
`CCCOc1ccc(Cl)cc1CN1CCOCC1`: the growth inhibition is -59.3% (inactive) and the condensed nuclei was determined as 3.51%. Besides, the growth inhibition under setting [1] is -68.7%.
For the molecule `CN1C(=O)N(c2ccccc2)C(Nc2nncs2)C1(C)C` (stereo not drawn), the growth inhibition was -44.1% (inactive) and the condensed nuclei amounted to 5.92%. Moreover, the growth inhibition under setting [1] is -46.4%.
The like results for `c1ccc(CN2CCN(c3ncnc4c3[nH]c3ccccc34)CC2)cc1` were, in that order, 93.4% (active), 27.8% and 88.4%.
The like results for `CCOc1ccc2nc(NC(NC(C)=O)(C(=O)OC)C(F)(F)F)sc2c1` (stereo not drawn) were, in that order, -16.9% (inactive), 3.93% and 18.6%.
`CCN(CC)c1ccc2cc(C(=O)Nc3ccccn3)c(=O)oc2c1`: the growth inhibition was 12.7% (inactive) and the condensed nuclei was determined as 5.56%. Under setting [1], the growth inhibition was -23.3%.
On to `Cc1cc2c(c(=O)o1)C(CC(C)C)C(C#N)=C(N)O2` (stereo not drawn), for which the growth inhibition was 18.4% (inactive) and the condensed nuclei is 2.71%. For the same molecule, the growth inhibition under setting [1] was determined as -9.11%.
Take `COC(=O)CC1SC(=O)NC1=O` (stereo not drawn): the growth inhibition is -1.44% (inactive) and the condensed nuclei is 4.51%. Under setting [1], the growth inhibition was -13%.
`Cc1ccc2cc(CN(C(=O)c3ccco3)c3ccccc3C)c(=O)[nH]c2c1`: the growth inhibition was -61.6% (inactive) and the condensed nuclei worked out at 2.77%. Besides, under setting [1], the growth inhibition was -59.5%.
Consider `CCOC(=O)CNS(=O)(=O)c1cc(-c2n[nH]c(=O)c3ccccc23)ccc1C`, for which the growth inhibition is -38.6% (inactive) and the condensed nuclei worked out at 6.33%. The growth inhibition under setting [1] was found to be -21.1%.
For `CC(C)Sc1nnc2n(CCc3ccccc3)c(=O)c3c4c(sc3n12)COC(C)(C)C4`, the growth inhibition is 0.75% (inactive) and the condensed nuclei was determined as 1.47%. Further, the growth inhibition under setting [1] is -42.2%.
As for `COc1ccc(CNc2oc(COc3ccc(Cl)cc3)nc2C#N)cc1`, the growth inhibition is 59% (inactive) and the condensed nuclei came out at 24.8%. Besides, under setting [1], the growth inhibition worked out at 54.4%.
With `CCOC(=O)c1sc(-n2[nH]c(C)cc2=O)nc1C`, the growth inhibition is 14.3% (inactive) and the condensed nuclei came to 1.46%. For the same molecule, the growth inhibition under setting [1] is -4.21%.
As for `CNc1nc(C)c(C#N)cc1C(C)=O`, the growth inhibition is 82.9% (inactive) and the condensed nuclei is 1.85%. The growth inhibition under setting [1] stood at 37.9%.
On to `CCN(CC)S(=O)(=O)c1cccc2c(N(C)C)cccc12`, for which the growth inhibition is -83.5% (inactive) and the condensed nuclei amounted to 4.17%. Further, the growth inhibition under setting [1] was -46.3%.
The like results for `Cc1cc(=O)oc(C)c1C(=O)NCCNC(=O)c1c(C)cc(=O)oc1C` were, in that order, 5.17% (inactive), 2.08% and -5.21%.
`Cc1ccc2[nH]c3c(N4CCCCCC4)ncnc3c2c1`: the growth inhibition is 96.5% (active) and the condensed nuclei is 39.6%. Also, the growth inhibition under setting [1] amounted to 96%.
Regarding `Cc1[nH]c2ccc(F)cc2c(=O)c1SC(F)(F)C(F)C(F)(F)F` (stereo not drawn), the growth inhibition was -7.36% (inactive) and the condensed nuclei was 1.61%. Also, the growth inhibition under setting [1] was found to be -57.2%.
In the case of `Cc1nc2ccccn2c(=O)c1CCN1CCC(C(=O)c2ccc(F)cc2)CC1`, the growth inhibition was 73.8% (inactive) and the condensed nuclei is 24.8%. Also, the growth inhibition under setting [1] came out at 86.5%.
For the molecule `Cn1c(=O)c2c(nc(Br)n2Cc2ccc3ccccc3c2)n(C)c1=O`, the growth inhibition was 57.1% (inactive) and the condensed nuclei came to 5.08%. For the same molecule, the growth inhibition under setting [1] is 9.53%.
Regarding `Cc1ccc(OCc2nnc(NC(=O)c3ccco3)s2)c(C)c1`, the growth inhibition is -8.86% (inactive) and the condensed nuclei was found to be 11.2%. Moreover, the growth inhibition under setting [1] was -6.84%.
Consider `Cc1cc(C)cc(CC2CC(=O)N(c3cc(C)on3)C2=O)c1` (stereo not drawn), for which the growth inhibition was 2.63% (inactive) and the condensed nuclei stood at 7.19%. Also, the growth inhibition under setting [1] amounted to -16.1%.
Turning to `COCCCNC(=O)C(C#N)c1nc2ccccc2nc1N1CCN(Cc2ccccc2)CC1` (stereo not drawn), the growth inhibition is 0% (inactive) and the condensed nuclei was found to be 4.88%. Besides, the growth inhibition under setting [1] was 11.6%.
The like results for `O=C(CCC(=O)CCN1CCCCC1)CCN1CCCCC1` were, in that order, 28.4% (inactive), 16.4% and 14.4%.
As to `Cc1ccc2[nH]c3c(N4CCOCC4)ncnc3c2c1`, the growth inhibition is -53.8% (inactive) and the condensed nuclei was 5.07%. The growth inhibition under setting [1] was found to be -45.3%.
The like results for `CCC(NC(=O)Nc1cc(OC)c(OC)c(OC)c1)(C(F)(F)F)C(F)(F)F` were, in that order, 9.36% (inactive), 2.2% and -14.6%.
Take `Cc1nc2sccn2c(=O)c1CCN1CCC(=C(c2ccc(F)cc2)c2ccc(F)cc2)CC1`: the growth inhibition is 93.1% (active) and the condensed nuclei was found to be 24.1%. For the same molecule, the growth inhibition under setting [1] came out at 84.8%.
For the molecule `CCOC(=O)/C(C#N)=C1\Nc2ccccc2N=C1N(CC(C)C)CC(C)C`, the growth inhibition is 15.8% (inactive) and the condensed nuclei came to 3.37%. Also, the growth inhibition under setting [1] was -0.53%.
